High-throughput results deposited in PubChem BioAssay by The Scripps Research Institute Molecular Screening Center.
ssDAF-12 act = activates DAF-12 receptor from parasite S. stercoralis; HEK293 ssDAF-12/GRIP1 lit1-tk-luc reporter, luminescence; % of 3 µM dafachronic acid response; activation, % at 6.8 µM; hit rate 1% among 370,000;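 active = activation above the mean over all tested compounds plus 3 SD, cut at about 0.9% in these data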
DAX1 inh-1 = DAX1 (NR0B1) inhibition, primary screen; HEK293T StAR-luciferase reporter, SF-1/DAX-1 repression relief; inhibition, % at 6.8 µM; hit rate 1.1% among 370,000; AID 652010;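 active = inhibition above the mean over all tested compounds plus 3 SD, cut at about 3.6% in these data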;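 note: higher inhibition means more luminescence from relief of DAX-1 repression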
DAX1 inh-2 = NR0B1 (DAX1) inhibition; HEK293 Gal4-DAX1 luciferase reporter, luminescence; hit rate 0.99% among 340,000; inhibition, % at 6.75 µM; P51843; AID 504766;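 active = inhibition above the mean over all tested compounds plus 3 SD, cut at about 4.2% in these data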;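 note: inhibition shows as a rise in luminescence from relieved DAX1 repression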
hgDAF12 agonist = activates the H. glycines DAF-12 receptor ligand-binding domain; hit rate 1.8% among 370,000; AID 687014; HEK293 GAL4-hgDAF12 UAS-luciferase reporter, agonist luminescence; normalized to butyrate control; activation, % at 6.8 µM;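 active = activation above a cutoff set at the mean of all screened compounds plus 3 SD, cut at about 10% in these data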
hcDAF-12 act = H. contortus DAF-12 activation, primary screen; HEK293 hcDAF-12 lit1-tk-luc reporter, luminescence; 0% DMSO, 100% Δ7-dafachronic acid; activation, % at 6.8 µM; hit rate 1.4% among 370,000;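 active = activation above the mean of all tested compounds plus 3 SD, cut at about 5.5% in these data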
SMARCA2 activ = activators of SMARCA2 function; MG213 cells, MMTV-luciferase reporter, dexamethasone, overnight; activation, % at 9.1 µM; hit rate 1% among 370,000; in the data active = activation above about 7.8%
DAX1 conf = NR0B1 (human) inhibition, confirmation; shares compounds with DAX1 inh-1; inhibition, % at 6.8 µM; HEK293T StAR-promoter luciferase reporter, SF-1/DAX-1 repression; AID 652134; hit rate 87% among 2,400;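 active = inhibition above the average of every tested compound plus 3 SD, cut at about 3.8% in these data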;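 note: active compounds raise luminescence by relieving repression of the StAR reporter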
Target sequence (P51843 whole entry, looked up): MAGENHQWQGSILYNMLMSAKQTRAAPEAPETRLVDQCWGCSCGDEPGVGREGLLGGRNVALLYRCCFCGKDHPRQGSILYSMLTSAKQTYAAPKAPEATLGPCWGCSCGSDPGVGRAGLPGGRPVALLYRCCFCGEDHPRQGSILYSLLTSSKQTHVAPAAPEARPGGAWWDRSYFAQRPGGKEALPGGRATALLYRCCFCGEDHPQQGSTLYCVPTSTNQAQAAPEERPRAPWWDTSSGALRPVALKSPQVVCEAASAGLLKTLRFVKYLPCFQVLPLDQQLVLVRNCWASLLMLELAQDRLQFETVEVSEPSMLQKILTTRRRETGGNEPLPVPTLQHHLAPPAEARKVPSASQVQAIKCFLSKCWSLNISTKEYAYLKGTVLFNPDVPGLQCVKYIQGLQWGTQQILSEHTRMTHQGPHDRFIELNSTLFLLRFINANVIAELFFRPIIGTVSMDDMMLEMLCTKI
SF1 mutant ctr = counter-screen for DAX1 inhibitors: nonselective inhibitors with SF-1 AF2 mutant. shares compounds with DAX1 inh-1. hit rate 78% among 2,400. HEK293 StAR-luciferase, luminescence. inhibition, % at 6.8 µM;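 active = inhibition above the mean of all tested compounds plus 3 SD, cut at about 3% in these data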
SMARCA2 conf = SMARCA2 activation, confirmation screen | shares compounds with SMARCA2 activ | MG213 cells, MMTV-luciferase with dexamethasone, luminescence, overnight; MG213 cells expressing E1A, Rb sequestered; DMSO wells 0%, reference activator 100% | activation, % at 9.1 µM | hit rate 30% among 3,500 | AID 652260;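 active = activation above its plate's cutoff, the mean activation of tested wells plus 3 SD, cut at about 7.9% in these data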
GAL4-VP16 Luc = GAL4-VP16 reporter activation counter-screen; shares compounds with SMARCA2 activ; HEK293 GAL4-VP16 pG5luc reporter, luciferase luminescence; scaled: DMSO wells 0%, SAHA wells 100%; activation, % at 9.1 µM; hit rate 41% among 3,500;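 active = activation above the solvent-only control well mean plus 3 SD, averaged across control plates, cut at about 5.2% in these data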
A number is an active result. Only some compounds are listed: those with a hit (about 4.8% of all), similar ones and a draw of the others.

For O=C(c1ccco1)N(Cc1cccnc1)C(c1ccccc1)c1nc2ccccc2[nH]1 (configuration not stated) the results were ssDAF-12 act inactive, DAX1 inh-1 6.0, hgDAF12 agonist inactive, hcDAF-12 act inactive, SMARCA2 activ 8.6, DAX1 conf 3.8, SF1 mutant ctr 3.1, SMARCA2 conf 11 and GAL4-VP16 Luc 6.1.
For CN1CCC[C@H]1CCNc1ccc2c(=O)c3ccccc3n(C)c2c1 the results were ssDAF-12 act inactive, DAX1 inh-1 8.1, DAX1 inh-2 inactive, hgDAF12 agonist inactive, hcDAF-12 act inactive, SMARCA2 activ 27, DAX1 conf 15, SF1 mutant ctr 9.6, SMARCA2 conf 53 and GAL4-VP16 Luc 8.6.
Cc1ccc(CC(=O)O/N=C(\N)c2ccccn2)cc1 was read as ssDAF-12 act inactive, DAX1 inh-1 5.0, DAX1 inh-2 inactive, hgDAF12 agonist 11, hcDAF-12 act inactive, SMARCA2 activ 8.9, DAX1 conf 4.0, SF1 mutant ctr 3.2, SMARCA2 conf 9.7 and GAL4-VP16 Luc 8.4.
`CC(=O)c1cc(-c2cc3ccccc3o2)c(=O)n2c1CCC2` gave ssDAF-12 act inactive, DAX1 inh-1 inactive, hgDAF12 agonist inactive, hcDAF-12 act inactive and SMARCA2 activ inactive.
Screening O=C(CSc1ccc(Cl)cc1)Nc1ccccc1 returned ssDAF-12 act inactive, DAX1 inh-1 inactive, DAX1 inh-2 inactive, hgDAF12 agonist inactive, hcDAF-12 act inactive and SMARCA2 activ inactive.
CCOC(=O)[C@]12CCCC=C1N(CCCOC)C(=O)[C@@H]2CC(=O)NCCCCc1ccccc1 was read as ssDAF-12 act inactive, DAX1 inh-1 inactive, hgDAF12 agonist inactive, hcDAF-12 act inactive and SMARCA2 activ inactive.
COC(=O)C1CN(C2CCCC2)CCS(=O)(=O)N1Cc1ccc(F)cc1 (configuration not stated) was read as ssDAF-12 act inactive, DAX1 inh-1 inactive, hgDAF12 agonist inactive, hcDAF-12 act inactive and SMARCA2 activ inactive.
For Cc1ccc(C(=O)OCc2cc(=O)n3c(C)csc3n2)s1 the results were ssDAF-12 act inactive, DAX1 inh-1 4.8, DAX1 inh-2 inactive, hgDAF12 agonist inactive, hcDAF-12 act inactive, SMARCA2 activ 8.8, DAX1 conf inactive, SF1 mutant ctr inactive, SMARCA2 conf inactive and GAL4-VP16 Luc inactive.
`COCC1CCN(C(=O)c2cc(COc3ccc4c(c3)CCCC4)on2)C1` (configuration not stated) gave ssDAF-12 act inactive, DAX1 inh-1 inactive, DAX1 inh-2 inactive, hgDAF12 agonist inactive, hcDAF-12 act inactive and SMARCA2 activ inactive.
COc1ccc(/C=N/Nc2ccc(C(=O)O)cc2)cc1OC was read as ssDAF-12 act inactive, DAX1 inh-1 5.3, DAX1 inh-2 inactive, hgDAF12 agonist 11, hcDAF-12 act 6.1, SMARCA2 activ 9.1, DAX1 conf 17, SF1 mutant ctr 5.8, SMARCA2 conf inactive and GAL4-VP16 Luc 13.
`O=C(Nc1ccc(Cl)cc1)Nc1ccc2c(c1)OCO2` gave ssDAF-12 act inactive, DAX1 inh-1 6.4, DAX1 inh-2 inactive, hgDAF12 agonist 12, hcDAF-12 act 5.7, SMARCA2 activ 9.0, DAX1 conf 8.7, SF1 mutant ctr 6.6, SMARCA2 conf inactive and GAL4-VP16 Luc 11.
`C/C(=N/NC(=O)c1ccco1)c1ccc(NC(=O)c2ccc(Br)o2)cc1` gave ssDAF-12 act inactive, DAX1 inh-1 5.9, DAX1 inh-2 inactive, hgDAF12 agonist inactive, hcDAF-12 act inactive, SMARCA2 activ 9.5, DAX1 conf inactive, SF1 mutant ctr inactive, SMARCA2 conf inactive and GAL4-VP16 Luc 9.7.
For COc1ccccc1OCc1cc(C(=O)N(C)CCC2CCCCO2)no1 (configuration not stated) the results were ssDAF-12 act inactive, DAX1 inh-1 5.0, DAX1 inh-2 inactive, hgDAF12 agonist 11, hcDAF-12 act inactive, SMARCA2 activ 11, DAX1 conf 7.1, SF1 mutant ctr inactive, SMARCA2 conf inactive and GAL4-VP16 Luc 11.
For COC(CNC(=O)[C@H](Cc1c[nH]c2ccccc12)NC1(C(=O)NC(c2ccccc2)c2ccccc2)CCCCC1)OC the results were ssDAF-12 act inactive, hgDAF12 agonist inactive and hcDAF-12 act inactive.
Screening ClCCn1cnc2c(SCc3ccccc3)ncnc21 returned ssDAF-12 act inactive, DAX1 inh-1 7.5, DAX1 inh-2 inactive, hgDAF12 agonist inactive, hcDAF-12 act inactive, SMARCA2 activ 8.0, DAX1 conf inactive, SF1 mutant ctr inactive, SMARCA2 conf inactive and GAL4-VP16 Luc 5.2.
`Cn1c2ccccc2c(=O)c2cc(NCCCN3CCOCC3)ccc21` gave ssDAF-12 act inactive, DAX1 inh-1 5.1, DAX1 inh-2 inactive, hgDAF12 agonist 11, hcDAF-12 act inactive, SMARCA2 activ 15, DAX1 conf 15, SF1 mutant ctr 10, SMARCA2 conf 18 and GAL4-VP16 Luc 8.7.
O=C(CCS(=O)(=O)c1ccc(Br)cc1)N1CCN(c2ccccc2)CC1 was read as ssDAF-12 act inactive, DAX1 inh-1 inactive, DAX1 inh-2 inactive, hgDAF12 agonist inactive, hcDAF-12 act inactive and SMARCA2 activ inactive.
For COC(=O)c1cccc(C(=O)N2CCCC(C(=O)c3ccccc3OC)C2)c1 (configuration not stated) the results were ssDAF-12 act inactive, DAX1 inh-1 inactive, DAX1 inh-2 inactive, hgDAF12 agonist inactive, hcDAF-12 act inactive and SMARCA2 activ inactive.
`Nc1cc(OCc2ccccc2)ccc1OCc1ccccc1` gave ssDAF-12 act inactive, DAX1 inh-1 4.7, DAX1 inh-2 inactive, hgDAF12 agonist inactive, hcDAF-12 act inactive, SMARCA2 activ 9.4, DAX1 conf 3.6, SF1 mutant ctr 4.5, SMARCA2 conf inactive and GAL4-VP16 Luc 7.8.
`COC(=O)C[C@@H]1CC[C@H]2[C@@H](COc3ccc(NC(=O)Nc4ccccc4Cl)cc3C(=O)N2C)O1` gave ssDAF-12 act inactive, DAX1 inh-1 inactive, hgDAF12 agonist inactive, hcDAF-12 act inactive and SMARCA2 activ inactive.
Screening Oc1ccc(Br)cc1-c1cc(-c2ccco2)[nH]n1 returned ssDAF-12 act inactive, DAX1 inh-1 inactive, DAX1 inh-2 inactive, hgDAF12 agonist inactive, hcDAF-12 act inactive and SMARCA2 activ inactive.
